Screens as filed in PubChem BioAssay.
Only some compounds are listed: those with a hit (about 1.9% of all), similar ones and a draw of the others.
S1P3 antagonist: S1P3 receptor antagonists, primary screen, cell-based | CHO S1P3 NFAT-BLA reporter, FRET fluorescence, antagonist mode | inhibition, % at 4.98 µM | 170,000 tested, 0.27% active;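 active = inhibition above the plate cutoff, the mean inhibition of test wells on that plate plus 3 SD, cut at about 28% in these data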;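 note: cells challenged with S1P at its EC80 of 0.8 µM; blue over green emission ratio from cleaved BLA substrate after 4 h stimulation; 0% = S1P-stimulated wells and 100% = unstimulated DMSO-only wells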
Target sequence (Q99500 whole entry, looked up): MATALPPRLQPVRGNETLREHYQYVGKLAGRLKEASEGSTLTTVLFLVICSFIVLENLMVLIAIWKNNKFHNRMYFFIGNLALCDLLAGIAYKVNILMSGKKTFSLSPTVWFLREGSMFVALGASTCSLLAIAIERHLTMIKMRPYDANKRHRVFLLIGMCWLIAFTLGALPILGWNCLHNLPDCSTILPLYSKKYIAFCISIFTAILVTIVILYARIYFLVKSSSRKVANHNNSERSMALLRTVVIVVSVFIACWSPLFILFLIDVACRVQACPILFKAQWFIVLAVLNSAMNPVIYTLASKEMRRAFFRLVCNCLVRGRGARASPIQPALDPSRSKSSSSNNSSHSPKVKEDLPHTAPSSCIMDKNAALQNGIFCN
PGE2 EP2 inh: human EP2 receptor antagonists, primary screen, TR-FRET cAMP, C6 glioma cells; C6 glioma cells expressing human EP2; cells stimulated with saturating PGE2; Prostaglandin E2 receptor EP2 subtype (Homo sapiens), P43116; inhibition, % at 25 µM; 260,000 tested, 0.52% active; AID 1422, 2008;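 active = percent inhibition above 40 after rounding to a whole number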;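 note: rat C6 glioma host cells with rolipram phosphodiesterase inhibitor present; the protocol text gives 20 µM as final concentration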
Target sequence (P43116 whole entry, looked up): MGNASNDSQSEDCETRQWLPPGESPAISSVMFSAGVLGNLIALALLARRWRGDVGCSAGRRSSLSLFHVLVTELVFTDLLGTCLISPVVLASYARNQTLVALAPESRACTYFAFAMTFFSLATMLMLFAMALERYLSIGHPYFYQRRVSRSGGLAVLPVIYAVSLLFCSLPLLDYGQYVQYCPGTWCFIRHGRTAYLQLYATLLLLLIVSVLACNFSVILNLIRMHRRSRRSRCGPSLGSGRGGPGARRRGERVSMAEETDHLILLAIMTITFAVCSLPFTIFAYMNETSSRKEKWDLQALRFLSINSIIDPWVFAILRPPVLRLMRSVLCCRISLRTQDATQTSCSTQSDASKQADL
Pf gametocyte: late stage P. falciparum gametocyte viability inhibitors, primary screen, ATP luminescence, HTS; P. falciparum stage V gametocytes, 24 h; inhibition, % at 10.9 µM; 150,000 tested, 0.065% active;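 active = inhibition above the mean plus 3 SD of compounds within the control limits, set per campaign, cut at about 38% in these data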;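 note: 0% = DMSO wells and 100% = medium only without gametocytes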
S1P4 antagonist: S1P4 receptor antagonists, primary screen, cell-based; 220,000 tested, 0.26% active; S1P4-expressing cells, antagonist mode, reporter read-out; inhibition, % at 4.98 µM; in the data active = inhibition above about 29%;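 note: 0% = wells stimulated with agonist and 100% = vehicle wells without agonist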
S1P4 agonist: S1P4 receptor agonists, primary screen, cell-based | S1P4-expressing cell line, agonist reporter assay | 220,000 tested, 0.35% active | Sphingosine 1-phosphate receptor 4 (Homo sapiens), O95977 | AID 1509, 2009 | activation, % at 4.98 µM; in the data active = activation above about 11%;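 note: 0% = DMSO vehicle and 100% = reference agonist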
EP2 modulator: EP2 receptor modulators, cAMP readout, primary screen, cell-based, HTRF cAMP, PGE2 stimulation. Prostaglandin E2 receptor EP2 subtype (Homo sapiens), P43116. EP2-expressing cells, cAMP HTRF FRET, PGE2 co-stimulation. 260,000 tested, 0.83% active. induction, % at 25 µM;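 active = compounds whose cAMP rise, as percent of the full-agonist control response, exceeds 60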;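 note: rat C6 glioma line stably carrying human EP2 under a CMV promoter; the protocol text gives 20 µM as final concentration; 100% = response of wells given 1 µM PGE2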
S1P4 ag conf: S1P4 receptor agonists, retest, confirmation, cell-based, high throughput | 740 tested, 7% active | shares compounds with S1P4 agonist | S1P4 agonist cell-based reporter assay | activation, % at 4.98 µM; in the data active = activation above about 12%;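 note: 0% = vehicle and 100% = full reference agonist response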
S1P1 agonist: S1P1 receptor agonists, human, counter-screen for S1P4 agonist project, cell-based; shares compounds with S1P4 agonist; S1P1 agonist cell-based assay, activation; activation, % at 4.98 µM; 740 tested, 4% active; AID 1563, 2009; in the data active = activation above about 21%;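 note: 0% = vehicle wells and 100% = reference agonist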
An asterisk follows results filed as active; . = no result given.

SMILES	S1P3 antagonist	PGE2 EP2 inh	Pf gametocyte	S1P4 antagonist	S1P4 agonist	EP2 modulator	S1P4 ag conf	S1P1 agonist
CC(C)[C@@H](Cn1nc(-c2ccc(F)c(F)c2)ccc1=O)NC(=O)Cc1ccsc1	.	.	.	.	.	-39.9	.	.
COC(=O)C12CC3CC(C1)CC(n1cnc(Cl)n1)(C3)C2	.	6.7	.	7.5	-0.4	2.9	.	.
COc1ccc(CCC(=O)N2CCCSC2=Nc2ccc(C(C)=O)cc2)cc1	-8.8	15.4	10.0	-5.3	23.5*	-14.3	1.0	-0.6
COCCNC(=O)c1ccc2c(=O)n(Cc3ccco3)c(SCC(=O)NC3CCCC3)nc2c1	.	-0.3	-39.0	2.0	12.4*	19.6	-2.1	-8.9
COC(=O)c1c(NC(=O)c2cccs2)sc(C(=O)Nc2cccc(Cl)c2)c1C	.	8.6	.	.	.	15.8	.	.
COc1ccc([N+](=O)[O-])cc1NC(=O)Cc1ccc(Cl)cc1	-7.2	13.4	.	-5.6	14.6*	-27.7	-0.8	-7.9
Cc1ccc(OCC(=O)Nc2ccc(NC(=O)c3ccco3)c(C)c2)cc1	.	9.7	.	.	.	10.3	.	.
COc1ccc(CC2(CO)CCN(Cc3cnn(C)c3C)CC2)cc1	-11.4	0.5	-3.8	7.9	17.4*	6.7	-1.3	-8.5
O=C(Cn1c(=O)n(Cc2cccs2)c2ncccc21)N1CCCC2CCCCC21 (stereo not drawn)	.	1.1	.	.	.	-33.8	.	.
COc1ccc2nc(NC3=NC(C(=O)Nc4ccc(C)cc4)CC(=O)N3)nc(C)c2c1 (stereo not drawn)	-14.0	10.3	.	-14.5	37.7*	9.6	-1.4	-2.0
Cc1ccc(/C=N/NC(=O)c2cccnc2)s1	9.7	5.9	12.7	-1.4	12.9*	-12.8	-0.9	-0.2
COc1ccc(CCC(=O)NCCNC(=O)CCc2ccc(OC)cc2)cc1	.	.	11.4	.	.	.	.	.
Nc1n[nH]c2cc(=O)n(-c3cccc(C(F)(F)F)c3)nc12	-2.0	14.5	-21.1	-21.1	65.2*	-22.5	-1.9	-7.1
COc1cc(C(F)(F)F)c(C(=O)N(C)Cc2ccc(Cl)c(Cl)c2)cn1	-0.2	14.3	-6.2	2.4	14.7*	-15.8	-1.7	-1.5
COc1ccc(Cl)cc1C(=O)Nn1cnc2ccccc2c1=O	-14.2	7.4	-19.6	-13.9	137.0*	-4.7	-2.5	-0.1
Cc1ccc(OCC(=O)N/N=C/c2ccc3c(c2)OCO3)cc1C	-2.2	1.5	.	12.9	12.0*	-63.0	-2.4	1.1
CCC(C)[C@H](NC(=O)OC(C)(C)C)C(=O)N/N=C/c1ccc2cc(OC)ccc2n1 (stereo partly drawn)	-1.0	14.5	-15.9	-1.7	89.7*	9.6	-2.3	-12.0
CCOC(=O)c1cc2c(=O)n3ccccc3nc2n(CCOC)c1=NC(=O)c1ccncc1	.	8.8	-66.5	-14.1	18.0*	-5.5	-0.2	-3.4
CC(C)CC(=O)NS(=O)(=O)c1ccc(NS(C)(=O)=O)cc1	-9.6	5.8	16.9	2.3	16.6*	31.0	-1.8	0.9
Cc1cc(C(=O)NCc2cccnc2)no1	13.4	9.4	32.1	-9.4	11.3*	28.4	-0.8	-5.9
CCCn1c(SCC(=O)NCC2CCCO2)nc2c1c(=O)n(C)c(=O)n2C (stereo not drawn)	-2.7	1.6	17.5	0.0	34.1*	8.3	-1.6	-1.7
O=C(COc1ncnc2ccccc12)NC1(c2ccccc2F)CCCC1	.	2.5	.	.	.	-49.1	.	.
COc1ccccc1OCc1nnc(SCC(=O)Nc2cc(Cl)ccc2C)n1C	.	5.3	.	.	.	18.5	.	.
CC(Nc1ccc2c(c1)OCCO2)C(=O)N1c2ccccc2CC1C (stereo not drawn)	-2.6	9.4	-21.9	-7.7	15.5*	-26.2	29.3*	-1.3
COc1ccc(C(=O)NCC(=O)OCC(=O)Nc2c(C)n(C)n(-c3ccccc3)c2=O)cc1	.	5.2	12.1	-7.0	103.9*	24.2	-2.2	-6.9
SMILES	S1P3 antagonist	PGE2 EP2 inh	Pf gametocyte	S1P4 antagonist	S1P4 agonist	EP2 modulator	S1P4 ag conf	S1P1 agonist
COc1ccc(-c2ccc(=O)n(C[C@H](C)NC(=O)c3ccncc3)n2)cc1	.	.	.	.	.	-21.9	.	.
CCOC(=O)c1sc(NC(=O)CSc2ncnc3sc(C)c(C)c23)nc1C	.	9.3	.	.	.	14.8	.	.
NC(=S)c1cc2ccc(O)cc2oc1=O	.	.	.	-40.4	67.0*	55.5	16.5*	20.0
C/C(=N/NC(N)=S)c1cc2ccc(O)cc2oc1=O	-10.9	2.6	-10.1	-50.0	38.8*	8.5	17.8*	16.3
Cc1ccc(N2C(=O)C(F)(F)C2c2ccccc2)cc1 (stereo not drawn)	9.7	14.4	-19.7	-5.7	0.4	45.1	.	.
COc1cc(Cl)c(C)cc1NC(=O)c1cc2ccccc2o1	.	9.5	.	.	.	11.5	.	.
COCCNC(=O)Cn1c(=O)n(CCCCCC(=O)Nc2ccccc2)c(=O)c2sccc21	-2.6	2.7	.	0.7	21.1*	6.7	-2.1	-3.1
CCCCNC(=O)Cc1ccc(Br)cc1	-11.8	9.7	.	-14.8	13.2*	6.8	-1.9	-2.6
COc1ccccc1OCc1nnc(SCC(=O)Nc2c(C)cc(C)cc2C)n1C	.	8.9	.	.	.	-0.4	.	.
Oc1ccc(/C=N/N2CCN(C3c4ccccc4-c4ccccc43)CC2)cc1	-8.2	13.8	-5.1	8.6	1.2	9.5	.	.
Cc1ncc(-c2ccncc2)c(C2CCCN(C(=O)Cn3ccnc3C)C2)n1 (stereo not drawn)	.	.	.	.	.	-0.5	.	.
COc1ccccc1-c1cc(C(F)(F)F)nc(S(=O)(=O)CCCC(=O)NC(C)C)n1	0.8	11.0	0.3	-5.3	0.2	48.3	.	.
CCCCOc1ccc(C(=O)N/C(=C/C=C/c2ccccc2)C(=O)NCCCO)cc1	-1.6	3.9	3.0	-15.6	13.3*	9.0	-1.1	-4.3
O=C(CSc1ncc(-c2ccc(Cl)cc2)n1Cc1ccco1)N1CCCCC1	.	8.6	.	.	.	-10.7	.	.
CCOCCCn1c(=NC(C)=O)c(C#N)cc2c(=O)n3ccccc3nc21	-8.2	9.4	9.4	-26.1	24.9*	-2.4	6.3	11.1
COCCCNC(=O)c1ccc2c(=O)n(Cc3ccc(OC)cc3)c(=O)[nH]c2c1	-24.4	6.4	10.3	0.3	-1.1	-44.5	.	.
N=c1oc2cc(O)ccc2cc1C(=O)Nc1ccccc1	.	5.2	.	.	.	-81.4	.	.
COCCCNC(=O)c1ccc(Cn2c(=O)[nH]c3ccccc3c2=O)cc1	-10.9	9.1	.	-2.7	11.5*	15.0	-0.7	-4.0
COCCNC(=O)Cc1ccc(Br)cc1	-9.8	14.9	.	6.1	-0.6	14.3	.	.
